Measured values: PubChem BioAssay
Calls of active or inactive are those of the source. No rule for the calls is given here.

Assay: inhibition of Brca1/Bard1 split-luciferase complementation, confirmation, counter-screen for Mdm2/MdmX interaction inhibitor project, luminescence, single concentration (AID 504668)
Conditions: Brca1/Bard1 bimolecular luciferase complementation counterscreen, at 8 µM, active compounds read high

**Q.** For COc1cc2cncc(Cc3ccc(Cl)cc3)c2cc1OC, which inhibition is on record?
**A.** 26.2% (active)

**Q.** With COc1ccc(-c2cn[nH]c2-c2ccc(O)cc2O)cc1 as the compound, how does the inhibition read?
**A.** 25.3% (active)

**Q.** For COc1ccc2[nH]c3c(c2c1)CCNC3=O, which inhibition is on record?
**A.** 34.4% (active)

**Q.** Which inhibition does the source give for Clc1cncc(Cl)c1N/N=C/c1ccncc1 here?
**A.** 27.6% (active)

**Q.** With Cc1cccc(Nc2ncnc3ccc(Br)cc23)c1 as the compound, how does the inhibition read?
**A.** 25.6% (active)

**Q.** For COc1ccc(Cc2nnc(SCc3ccc([N+](=O)[O-])cc3)o2)cc1, which inhibition is on record?
**A.** 28.9% (active)

**Q.** For Cc1ccc2nc(C(F)(F)F)c(C#N)c(N)c2c1, which inhibition is on record?
**A.** 25.7% (active)

**Q.** With CN1CCN(c2ncnc3scc(-c4ccccc4Cl)c23)CC1 as the compound, how does the inhibition read?
**A.** 28.7% (active)

**Q.** With CCCN(CCC)c1ncnc2nc[nH]c12 as the compound, how does the inhibition read?
**A.** 34.6% (active)

**Q.** With CCN(CC)S(=O)(=O)c1ccc(NC(=O)Nc2cccc(C(F)(F)F)c2)cc1 as the compound, how does the inhibition read?
**A.** 35.2% (active)

**Q.** For O=[N+]([O-])c1ccc2ncnc(N3CCN(Cc4ccc5c(c4)OCO5)CC3)c2c1, which inhibition is on record?
**A.** 24.3% (active)

**Q.** For OCCCNc1ncnc2scc(-c3ccc(Cl)cc3)c12, which inhibition is on record?
**A.** 33.2% (active)

**Q.** With C=C(C)COc1ccc(-c2[nH]ncc2-c2ccc(OC)cc2)c(O)c1 as the compound, how does the inhibition read?
**A.** 28.9% (active)

**Q.** With CC(C)c1nc(NCCO)c(C#N)c2c1CCCC2 as the compound, how does the inhibition read?
**A.** 35% (active)

**Q.** With CC(=O)c1cccc(NC(=O)Nc2cccnc2)c1 as the compound, how does the inhibition read?
**A.** 27.6% (active)

**Q.** Which inhibition does the source give for Nc1ncnc(NCc2ccc(F)cc2)c1[N+](=O)[O-] here?
**A.** 27% (active)

**Q.** Which inhibition does the source give for COc1ccc(-c2cc(=O)oc3c(C)c(OC(=O)c4cccs4)ccc23)cc1 here?
**A.** 32.9% (active)

**Q.** With O=C(Nc1cccc2[nH]ncc12)c1ccc(F)cc1 as the compound, how does the inhibition read?
**A.** 25% (active)

**Q.** For CCN1CCN(Cc2ccc(NC(=O)c3ccc(C)c(NC(=O)C(=O)c4c[nH]c5ccccc45)c3)cc2C(F)(F)F)CC1, which inhibition is on record?
**A.** 30.8% (active)

**Q.** For CCn1c(Oc2ccccc2F)nc2c1c(=O)n(C)c(=O)n2C, which inhibition is on record?
**A.** 23.1% (active)

**Q.** For Clc1cccc(Nc2ncnc3ccc(Br)cc23)c1, which inhibition is on record?
**A.** 35.6% (active)

**Q.** Which inhibition does the source give for CCc1c(C)nc2ccc(Br)cc2c1SCCC#N here?
**A.** 23.1% (active)

**Q.** Which inhibition does the source give for CC(C)CN=C(NS(=O)(=O)c1ccccc1)C(Cl)(Cl)Cl here?
**A.** 35.9% (active)

**Q.** With Cc1[nH]nc2nc(SCC(=O)NCCC3=CCCCC3)n(-c3ccc(Br)cc3)c(=N)c12 as the compound, how does the inhibition read?
**A.** 31.1% (active)

**Q.** For c1cc2[nH]snc2c2nc(C3CC3)nc12, which inhibition is on record?
**A.** 26.4% (active)

**Q.** For Cc1[nH]nc2ncc(C(=O)c3ccccc3O)cc12, which inhibition is on record?
**A.** 30.4% (active)

**Q.** With CCOc1ccc(-n2c(C)c(C(C)=O)c3cc(O)ccc32)cc1 as the compound, how does the inhibition read?
**A.** 31.2% (active)

**Q.** For O=C(/C=C/c1cccc([N+](=O)[O-])c1)n1cnc2ccccc21, which inhibition is on record?
**A.** 24.6% (active)

**Q.** With Cn1c(Oc2ccc(Cl)cc2)c(C=O)c2ccccc21 as the compound, how does the inhibition read?
**A.** 34.4% (active)

**Q.** For COc1cccc(-c2nnc3sc(C4CCCCC4)nn23)c1, which inhibition is on record?
**A.** 25% (active)

**Q.** Which inhibition does the source give for Oc1ccc(CCNc2ncnc3ccc(Cl)cc23)cc1 here?
**A.** 28.6% (active)

**Q.** Which inhibition does the source give for FC(F)(F)c1nnc2c(Sc3ccc(Cl)cc3)nc3ccccc3n12 here?
**A.** 31.6% (active)

**Q.** With COc1ccc(-c2cncnc2-c2ccc(OC)cc2O)cc1 as the compound, how does the inhibition read?
**A.** 27.2% (active)

**Q.** With COC1(OC)C=CC(=O)C=C1NC(=O)c1ccccc1OC(C)=O as the compound, how does the inhibition read?
**A.** 35.6% (active)

**Q.** Which inhibition does the source give for NC(=O)N/N=C/c1c(Sc2nnnn2-c2ccccc2)nc2ccccn2c1=O here?
**A.** 23.4% (active)

**Q.** For Cn1nnnc1Sc1ncnc2scc(-c3ccc[nH]3)c12, which inhibition is on record?
**A.** 29.2% (active)

**Q.** For COc1ccc2cc(C(N)=O)c(=Nc3ccc(C)cc3)oc2c1, which inhibition is on record?
**A.** 35.2% (active)

**Q.** With CC(C)Nc1ncnc2ccc(Br)cc12 as the compound, how does the inhibition read?
**A.** 24.8% (active)

**Q.** For O=C(Nc1nc2ccc(F)cc2s1)C1CCN(S(=O)(=O)c2cc([N+](=O)[O-])ccc2Cl)CC1, which inhibition is on record?
**A.** 25.5% (active)

**Q.** With COc1cccc(NC(=O)Nc2nnc(CC(=O)NCc3ccccc3)s2)c1 as the compound, how does the inhibition read?
**A.** 35.1% (active)
